Hit rate of the full screen: of about 5,500 compounds, about 2,000 (36%) were called active. About 18% were inconclusive and are not listed. No stated cut-off is given here; in the data, active means normalized growth mostly below about 0.91 (no sharp cut-off); inconclusive means no clear call, values can overlap the other calls; inactive means mostly above about 0.92. Some of the results follow.
Assay: chemical genetic growth profiling, strain panel (AID 1159580);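 further: tested at 20 µM; growth read once vehicle control cultures reached saturation at 30 °C; 1 = growth at the plate median or of vehicle wells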
Settings: growth OD
[1] = S. cerevisiae deletion strains, locus YAL013W, strain DEP1, stronger effect = lower value
[2] = S. cerevisiae deletion strains, locus YBR229C, strain ROT2, stronger effect = lower value
[3] = S. cerevisiae deletion strains, locus YDL101C, strain DUN1, stronger effect = lower value
[4] = S. cerevisiae deletion strains, locus YDR150W, strain NUM1, stronger effect = lower value
[5] = S. cerevisiae deletion strains, locus YEL061C, strain CIN8, stronger effect = lower value
[6] = S. cerevisiae deletion strains, locus YGR078C, strain PAC10, stronger effect = lower value
[7] = S. cerevisiae deletion strains, locus YHR030C, strain SLT2, stronger effect = lower value
[8] = S. cerevisiae deletion strains, locus YHR087W, strain rtc3, stronger effect = lower value
[9] = S. cerevisiae deletion strains, locus YJR043C, strain POL32, stronger effect = lower value
[10] = S. cerevisiae deletion strains, locus YJR075W, strain HOC1, stronger effect = lower value
[11] = S. cerevisiae deletion strains, locus YLR039C, strain RIC1, stronger effect = lower value
[12] = S. cerevisiae deletion strains, locus YLR058C, strain SHM2 (second series), stronger effect = lower value
[13] = S. cerevisiae deletion strains, locus YLR085C, strain ARP6, stronger effect = lower value
[14] = S. cerevisiae deletion strains, locus YLR262C, strain YPT6, stronger effect = lower value
[15] = S. cerevisiae deletion strains, locus YML094W, strain GIM5, stronger effect = lower value
[16] = S. cerevisiae deletion strains, locus YMR219W, strain ESC1, stronger effect = lower value
[17] = S. cerevisiae deletion strains, locus YMR263W, strain SAP30, stronger effect = lower value
[18] = S. cerevisiae deletion strains, locus YMR307W, strain GAS1, stronger effect = lower value
[19] = S. cerevisiae deletion strains, locus YNL128W, strain TEP1, stronger effect = lower value
[20] = S. cerevisiae deletion strains, locus YNL153C, strain GIM3, stronger effect = lower value
[21] = S. cerevisiae deletion strains, locus YNL298W, strain CLA4 (second series), stronger effect = lower value
[22] = S. cerevisiae deletion strains, locus YNL322C, strain KRE1, stronger effect = lower value
[23] = S. cerevisiae deletion strains, locus YNR030W, strain Alg12, stronger effect = lower value
[24] = S. cerevisiae deletion strains, locus YPL055C, strain LGE1, stronger effect = lower value
[25] = S. cerevisiae deletion strains, locus YPL241C, strain CIN2, stronger effect = lower value
[26] = S. cerevisiae deletion strains, locus YPR135W, strain CTF4, stronger effect = lower value
[27] = S. cerevisiae strains, strain wild type, stronger effect = lower value

Measured: normalized growth

COc1ccc(-n2c(-c3ccc(C)cc3)csc2=N)cc1
inactive: [1] 0.996 | [2] 1 | [3] 1 | [4] 1.02 | [5] 0.97 | [6] 1 | [7] 1.05 | [8] 0.995 | S. cerevisiae deletion strains, locus YJL187C, strain SWE1, stronger effect = lower value 0.985 | [9] 1.01 | [10] 1.01 | [11] 1.01 | [12] 1 | [13] 0.918 | [14] 1 | [15] 0.996 | [16] 1.01 | [17] 1.03 | [18] 1.03 | [19] 0.992 | [20] 1.03 | [21] 0.983 | [22] 1 | [23] 0.988 | [24] 1.03 | [25] 1.01 | [26] 1.24 | [27] 0.994

COc1ccc(-c2ccc(C=C(C#N)C#N)s2)cc1
inactive: [1] 0.946 | S. cerevisiae deletion strains, locus YCL061C, strain MRC1, stronger effect = lower value 0.95 | [3] 0.95 | [4] 0.967 | [5] 0.922 | [7] 0.943 | [8] 0.939 | [9] 0.958 | [10] 1.01 | [12] 0.971 | [13] 0.912 | [14] 0.832 | [15] 0.899 | [16] 0.969 | [17] 0.974 | [19] 0.977 | [20] 0.938 | [21] 0.895 | [22] 0.964 | [23] 0.903 | [24] 0.932 | [25] 1.07 | [26] 0.948
active: [2] 0.918 | [6] 0.925 | [11] 0.757

C[C@H](N)[C@H](O)c1ccccc1
inactive: S. cerevisiae deletion strains, locus YBR021W, strain FUR4, stronger effect = lower value 0.997 | [2] 1 | S. cerevisiae deletion strains, locus YCL029C, strain bik1, stronger effect = lower value 1 | S. cerevisiae deletion strains, locus YDL035C, strain GPR1, stronger effect = lower value 1.01 | S. cerevisiae deletion strains, locus YDL074C, strain BRE1, stronger effect = lower value 1.01 | [3] 0.949 | S. cerevisiae deletion strains, locus YDL134C, strain PPH21, stronger effect = lower value 1 | S. cerevisiae deletion strains, locus YDL185W, strain tfp1, stronger effect = lower value 0.991 | S. cerevisiae deletion strains, locus YDL192W, strain arf1, stronger effect = lower value 1 | S. cerevisiae deletion strains, locus YDR101C, strain arx1, stronger effect = lower value 1 | [4] 1.01 | S. cerevisiae deletion strains, locus YDR162C, strain NBP2, stronger effect = lower value 1.01 | S. cerevisiae deletion strains, locus YDR318W, strain mcm21, stronger effect = lower value 0.993 | S. cerevisiae deletion strains, locus YDR388W, stronger effect = lower value 0.993 | S. cerevisiae deletion strains, locus YDR502C, strain sam2, stronger effect = lower value 0.994 | [5] 1 | S. cerevisiae deletion strains, locus YER110C, stronger effect = lower value 0.997 | S. cerevisiae deletion strains, locus YER155C, strain BEM2, stronger effect = lower value 0.998 | S. cerevisiae deletion strains, locus YER167W, strain BCK2, stronger effect = lower value 1 | S. cerevisiae deletion strains, locus YGL078C, strain dbp3, stronger effect = lower value 0.996 | S. cerevisiae deletion strains, locus YGL086W, strain mad1, stronger effect = lower value 0.991 | S. cerevisiae deletion strains, locus YGL248W, strain PDE1, stronger effect = lower value 1 | [6] 1.01 | S. cerevisiae deletion strains, locus YGR135W, strain pre9, stronger effect = lower value 0.998 | S. cerevisiae deletion strains, locus YGR229C, strain SMI1, stronger effect = lower value 1 | S. cerevisiae deletion strains, locus YGR252W, strain gcn5, stronger effect = lower value 1.01 | [7] 1 | S. cerevisiae deletion strains, locus YHR079C, strain IRE1 (second series), stronger effect = lower value 0.997 | S. cerevisiae deletion strains, locus YHR094C, strain hxt1, stronger effect = lower value 0.996 | S. cerevisiae deletion strains, locus YHR129C, strain ARP1, stronger effect = lower value 1.01 | S. cerevisiae deletion strains, locus YHR200W, strain rpn10, stronger effect = lower value 0.995 | S. cerevisiae deletion strains, locus YIL066C, strain RNR3, stronger effect = lower value 1 | S. cerevisiae deletion strains, locus YIL073C, strain SPO22, stronger effect = lower value 1.03 | S. cerevisiae deletion strains, locus YIL125W, strain kgd1, stronger effect = lower value 0.994 | S. cerevisiae deletion strains, locus YIR030C, strain dcg1, stronger effect = lower value 0.996 | S. cerevisiae deletion strains, locus YJL095W, strain BCK1, stronger effect = lower value 1.02 | S. cerevisiae deletion strains, locus YJL134W, strain LCB3, stronger effect = lower value 1 | S. cerevisiae deletion strains, locus YJL168C, strain set2, stronger effect = lower value 0.995 | S. cerevisiae deletion strains, locus YJL187C, strain SWE1 (second series), stronger effect = lower value 1.01 | [9] 0.982 | S. cerevisiae deletion strains, locus YKL009W, strain mrt4, stronger effect = lower value 0.989 | S. cerevisiae deletion strains, locus YKL068W, stronger effect = lower value 0.999 | S. cerevisiae deletion strains, locus YKL085W, strain MDH1 (second series), stronger effect = lower value 0.989 | S. cerevisiae deletion strains, locus YKL085W, strain MDH1, stronger effect = lower value 0.989 | S. cerevisiae deletion strains, locus YKL190W, strain CNB1, stronger effect = lower value 1 | S. cerevisiae deletion strains, locus YKR001C, strain vps1, stronger effect = lower value 0.99 | [11] 0.993 | S. cerevisiae deletion strains, locus YLR058C, strain SHM2, stronger effect = lower value 1 | S. cerevisiae deletion strains, locus YLR102C, strain apc9, stronger effect = lower value 1 | [14] 1.01 | S. cerevisiae deletion strains, locus YLR268W, strain sec22, stronger effect = lower value 0.99 | S. cerevisiae deletion strains, locus YLR330W, strain CHS5, stronger effect = lower value 0.999 | S. cerevisiae deletion strains, locus YLR342W, strain FKS1 (second series), stronger effect = lower value 1.01 | S. cerevisiae deletion strains, locus YLR371W, strain rom2, stronger effect = lower value 1 | S. cerevisiae deletion strains, locus YLR418C, strain cdc73, stronger effect = lower value 0.978 | S. cerevisiae deletion strains, locus YML016C, strain PPZ1, stronger effect = lower value 1 | S. cerevisiae deletion strains, locus YML032C, strain rad52, stronger effect = lower value 0.984 | S. cerevisiae deletion strains, locus YML124C, strain tub3, stronger effect = lower value 0.998 | S. cerevisiae deletion strains, locus YMR078C, strain ctf18, stronger effect = lower value 0.993 | S. cerevisiae deletion strains, locus YMR223W, strain ubp8, stronger effect = lower value 1 | [17] 1 | [18] 0.983 | S. cerevisiae deletion strains, locus YNL067W, strain RPL9B, stronger effect = lower value 1 | [19] 1.01 | [20] 1 | S. cerevisiae deletion strains, locus YNL233W, strain BNI4, stronger effect = lower value 0.996 | S. cerevisiae deletion strains, locus YNL250W, strain rad50, stronger effect = lower value 0.984 | S. cerevisiae deletion strains, locus YNL271C, strain bni1, stronger effect = lower value 0.998 | S. cerevisiae deletion strains, locus YNL298W, strain CLA4, stronger effect = lower value 1 | S. cerevisiae deletion strains, locus YNL307C, strain MCK1, stronger effect = lower value 0.999 | [22] 1 | S. cerevisiae deletion strains, locus YNR052C, strain pop2, stronger effect = lower value 1 | S. cerevisiae deletion strains, locus YOL006C, strain TOP1, stronger effect = lower value 1.02 | S. cerevisiae deletion strains, locus YOL012C, strain htz1 1.73 | S. cerevisiae deletion strains, locus YOL147C, strain pex11, stronger effect = lower value 0.996 | S. cerevisiae deletion strains, locus YOR061W, strain CKA2, stronger effect = lower value 0.998 | S. cerevisiae deletion strains, locus YOR069W, strain VPS5, stronger effect = lower value 1 | S. cerevisiae deletion strains, locus YOR136W, strain idh2, stronger effect = lower value 0.996 | S. cerevisiae deletion strains, locus YOR144C, strain elg1, stronger effect = lower value 0.995 | S. cerevisiae deletion strains, locus YOR184W, strain ser1, stronger effect = lower value 0.985 | S. cerevisiae deletion strains, locus YOR316C, strain cot1, stronger effect = lower value 0.999 | [24] 1.01 | S. cerevisiae deletion strains, locus YPR119W, strain clb2, stronger effect = lower value 0.999 | S. cerevisiae deletion strains, locus YPR141C, strain kar3, stronger effect = lower value 0.996 | S. cerevisiae deletion strains, locus YPR163C, strain tif3, stronger effect = lower value 0.994 | S. cerevisiae deletion strains, locus YPR167C, strain met16, stronger effect = lower value 1 | S. cerevisiae deletion strains, strain wtn01, stronger effect = lower value 0.983 | [27] 1

Reference: PubChem BioAssay AID1159580 (chemical genetic matrix, 2015)
